The full list was thinned out, with hits kept by preference.
Tg IFNy HTS: blocks Toxoplasma gondii growth in the presence of IFN-gamma | activity change, negative = inhibition, % (test concentration not listed) | Toxoplasma gondii growth in IFN-gamma-treated host cells; stronger effect = lower value | 3.8% of 69,000 active; in the data active means activity change below about -70%, passing the limit was not always enough;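 further: host cells are HeLa cells infected with Toxoplasma gondii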
* marks the source's active call; other numbers are inactive results; i = inactive.

SMILES | Tg IFNy HTS
COc1nc2c(c(-c3ccco3)c1C#N)Cc1cc(NC(C)=O)ccc1-2 | 8
O=C(NCCc1csc(-c2ccc(Cl)cc2)n1)c1ccc2c(c1)OCO2 | -39
COCCOC1CCC2(CCN(C(=O)c3ccc[nH]3)CC2)c2ccccc21 (centres undefined) | -30
Cn1c(=O)cc(C(=O)N2CCCC(O)(CO)CC2)c2ccccc21 (centres undefined) | 6
C[C@H](CO)N1C[C@H](C)[C@@H](CN(C)Cc2ccccc2)Oc2c(NC(=O)Cc3cn(C)c4ccccc34)cccc2C1=O | -93*
O=C(O)c1cccc(-c2ccc3c(c2)OCO3)c1 | -75*
CN(C)C1CCN(C(=O)c2cnc(-c3noc4cc(-c5ccccc5)ccc34)s2)CC1 | -12
Cc1cccc(Nc2nc(C(=O)Nc3cccc(Cl)c3)nc3ccccc23)c1 | 30
CC(C)C1=NOC(C(=O)N2CCC(c3cc(C(C)C)n[nH]3)CC2)C1 (centres undefined) | 14
CCCS(=O)(=O)N1Cc2ccnn2CC(c2nc(C)no2)C1 (centres undefined) | 4
CCCc1cnc(-c2cccc3[nH]ccc23)nc1 | 159
Cc1ccc2nc(CN(C)C(=O)CC3CCc4ccccc43)[nH]c2c1 (centres undefined) | -21
Cc1cccnc1CN(C)C1CCN(Cc2cccnc2)CC1 | -1
CCN1c2ccc(F)cc2C(=O)NC12CCN(C(=O)c1cc(OC)cc(OC)c1)CC2 | -22
CC(=O)NCC(=O)N[C@@H](Cn1nnc2ccccc21)C(C)C | 35
Cc1ccccc1-n1cc(-c2ccnc(NC3CCNCC3)n2)cn1 | -26
COc1ccc(-c2ccc(C3[C@@H]4CN(C(=O)c5ccc(F)cc5)C[C@H]3N4)cc2)cc1 (some centres undefined) | 30
Cc1[nH]c2ccccc2c1C(=O)CSc1nc2ccccc2o1 | -39
O=C(c1cc(=O)[nH]c2ccc(F)cc12)N1CCCC(c2ccn[nH]2)C1 (centres undefined) | -3
O=C(Nc1ccc(-c2ccco2)cc1)C1CCCN(C(=O)c2ccccc2-n2cccn2)C1 (centres undefined) | 5
CCNC(=O)Cc1ccc(-c2ccc3c(c2)OCCO3)cc1 | -74*
O=C(Nc1nc2ccccc2s1)c1cncc(NS(=O)(=O)c2ccc(Cl)cc2)c1 | -35
CCc1nnc(CNC(=O)c2cc(C(C)C)nn2C)s1 | 1
O=C(Nc1ccc(CCN2CCCCCC2)cc1)c1cccc(Cn2ccnc2)c1 | 12
CC(C)CN(Cc1ccsc1)C(=O)c1coc(CN2CCOCC2)c1 | 1
SMILES | Tg IFNy HTS
Cc1nc(NCc2ccco2)nc2c1COCC21CCN(C(=O)CC(C)(C)C)C1 (centres undefined) | 3
CCOc1ccccc1-c1nc(Cn2nnc(C(=O)Nc3ccccc3OC)c2C)c(C)o1 | -19
CSc1nsc(NC(=O)OCc2ccc(Cl)cc2)n1 | 12
CCN1CCOCC2(CCCN(C(=O)N(C)C)C2)C1 (centres undefined) | -26
CCc1cn[nH]c1C1CCCN(C(=O)c2n[nH]c3ccc(C)cc23)C1 (centres undefined) | 32
O=c1cc(O)c2c(=O)n(-c3ccccc3)c(-c3ccccc3)cc2o1 | -100*
Cc1nc(N2CCN(c3ccccc3)CC2)nc2c1C(=O)CC(c1ccccc1F)C2 (centres undefined) | -25
Cc1noc(C)c1NC(=O)c1cccc(CN2CCC3(CC2)CNC(=O)O3)c1 | 1
NCCC(=O)N1c2ccccc2Sc2ccccc21 | 32
Cc1ccccc1-c1ccc2c(c1)O[C@@H](CN(C)C(=O)Nc1ccc(C(F)(F)F)cc1)[C@H](C)CN([C@H](C)CO)S2(=O)=O | -92*
O=c1[nH]c(=O)c2sc3nc(-c4ccc(Cl)cc4)cc(C(F)(F)F)c3c2[nH]1 | 90
Cc1cnc(C)c(N2CCN(Cc3c(CO)cnc(C)c3O)CC2)n1 | -4
C[C@@H]1CN(c2c(F)c(F)c3c(=O)c(C(=O)O)cn(C4CC4)c3c2F)C[C@H](C)N1 | 3
C[C@H](CO)N1C[C@H](C)[C@H](CN(C)C(=O)Nc2ccc(C(F)(F)F)cc2)Oc2ccc(NS(=O)(=O)c3ccc(Cl)cc3)cc2CC1=O | 5
COc1ccc(Nc2cc(C)nc3ccc(C)cc23)cc1 | -97*
Cc1cccc(NC(=O)C(c2ccccc2)c2ccccc2)c1C | -6
C[C@H]1[C@H](C)CC[C@]2(C(=O)O)CC[C@]3(C)C(=CCC4[C@@]5(C)C[C@@H](O)[C@H](O)[C@@](C)(CO)C5[C@H](O)C[C@]43C)[C@H]12 (some centres undefined) | -28
Cc1ccccc1-c1noc(CN(C)C(C)c2ccon2)n1 (centres undefined) | 7
Cc1nn(-c2ccc3ccccc3n2)c2c1C(=O)CC(C)(C)C2 | -95*
O=C(Cc1cccc(F)c1)N1CCC2C1CC(=O)N2c1cccnc1 (centres undefined) | -11
CC(C)c1ccc(NC(=O)CN2C(=O)CCc3cc(S(=O)(=O)N4CCOCC4)ccc32)cc1 | -18
Cc1cc(C)n(Cc2ccc(C(=O)NCCS(=O)(=O)N(C)C)cc2)n1 | -1
CC(C)CN(Cc1ccsc1)S(=O)(=O)NCc1ccccc1 | -11
COCCN1CCN(C)C2(CCN(Cc3nccn3C)CC2)C1=O | 3
COCCC(=O)N1CC[C@]2(CCC[C@@H](CNc3ccccn3)O2)C1 | -49
SMILES | Tg IFNy HTS
CC(C)NC(=O)N1Cc2cc(C(=O)NC3CCC3)nc(-c3cccc(-c4cncnc4)c3)c2[C@@H]1CCO | 5
COc1ccc2c(c1)CCC/C2=N\NC(N)=S | -99*
COc1cccc(C(=O)Nc2ccc(-c3nc(Cn4nc(C)cc4C)c(C)o3)cc2)c1 | -62
NS(=O)(=O)c1ccc(NC(=O)CSc2ncn(-c3ccccc3)n2)cc1 | 5
CC(C)(C)c1ccc2[nH]c3c(c2c1)CCCC3=O | -84*
Fc1ccc2onc(C3CCN(Cc4cc5n(n4)CCNC5)CC3)c2c1 | -36
Cc1nc(-c2ccc(Cl)cc2)sc1CCNC(=O)c1ccc2c(c1)OCO2 | -52
Cc1cccc(-c2cnc(C)nc2C2CCCN(C(=O)/C=C/c3cc(F)ccc3F)C2)c1 (centres undefined) | -73*
Cn1ccnc1CN1CC[C@@H](NS(C)(=O)=O)[C@H]1Cc1cccnc1 | 1
Cc1cccc(CN2CCC3(CCC(COCC4CC4)N3C)CC2)n1 (centres undefined) | -85*
COC(=O)c1cc2c(cc1NC(=O)c1nc(-c3ccc(C)cc3)n3c1CCCCC3)OCO2 | 284
O=C(Nc1ccccc1)Nc1ccc(Cl)cc1SCc1ccccc1 | -77*
C[C@@H]1CN([C@H](C)CO)S(=O)(=O)c2ccc(C#CC3(O)CCCC3)cc2O[C@@H]1CN(C)C(=O)Nc1cccc(F)c1 | -99*
Cc1cc(=O)oc2cc(CN3CCC(N4CCSCC4)CC3)ccc12 | 2
Cc1oc(-c2ccccc2)nc1Cn1nnc(-c2nc(-c3ccccc3Cl)no2)c1C | 10
Cc1noc(-c2cc(=O)n(CC(=O)NCc3cccs3)c3ccccc23)n1 | 59
O=C(Nc1ccc(Cl)cc1)c1nc(Nc2ccccc2)c2ccccc2n1 | 96
O=C(Nc1ccc(Cl)cc1)c1csnn1 | 28
CCOc1ccccc1-c1nnc(NC(=O)c2cnc(NC)nc2)s1 | -11
COc1ccccc1CCC(=O)N1CC[C@@H](N)[C@@H](OC)C1 | 3
COC(=O)[C@@H]1C[C@@H](NC(=O)c2ccc3cccnc3n2)CN1C | -41
Nc1nc2ccc(-c3nc4ccccc4[nH]3)cc2s1 | 470
COc1ccccc1-c1cc2c(=O)n(Cc3nc(-c4cccc(OC)c4OC)oc3C)ccn2n1 | -19
COCCn1cc2c(n1)C(CNC(=O)COC)OCC2 (centres undefined) | 5
